In all, about 330,000 compounds went through this assay and about 5,800 (1.8%) were called active. For the sample, actives were picked, then their nearest neighbours and some compounds at random. Unmarked numbers belong to inactive results.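 Rule for the calls: active = inhibition above about 50% at the single tested dose (limit read from the data); inactive = the rest.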
Each molecule was assayed against Sentrin-specific protease 6 (Homo sapiens) (UniProt Q9GZR1) (assay: inhibition of human SENP6 catalytic domain – biochemical, luminescence, uHTS, primary screen (AID 2599;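 note: plate controls were DMSO wells with enzyme for no effect and DMSO wells lacking enzyme for full effect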)). Details: Recombinant SENP6 catalytic domain, aminoluciferin luminescence; at 10 µM; stronger effect = higher value.
Chain of Sentrin-specific protease 6 (Homo sapiens) (Q9GZR1 628-1112 limits assumed): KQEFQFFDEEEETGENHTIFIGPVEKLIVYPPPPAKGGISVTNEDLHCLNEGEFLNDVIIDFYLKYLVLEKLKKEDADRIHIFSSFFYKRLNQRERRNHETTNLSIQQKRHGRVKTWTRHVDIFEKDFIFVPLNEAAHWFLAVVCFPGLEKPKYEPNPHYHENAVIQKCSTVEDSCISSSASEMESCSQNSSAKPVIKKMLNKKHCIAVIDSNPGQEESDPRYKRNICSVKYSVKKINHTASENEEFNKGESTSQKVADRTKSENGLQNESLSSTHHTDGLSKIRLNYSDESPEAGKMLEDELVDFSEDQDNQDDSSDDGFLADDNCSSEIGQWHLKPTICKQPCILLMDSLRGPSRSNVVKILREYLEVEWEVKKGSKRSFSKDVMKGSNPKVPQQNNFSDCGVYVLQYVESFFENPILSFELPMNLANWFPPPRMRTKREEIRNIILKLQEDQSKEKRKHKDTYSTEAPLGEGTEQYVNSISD

**Q.** How did the inhibition turn out when `Cc1nnc(NC(=O)/C=C/c2ccco2)s1` was run?
**A.** -18.6%

**Q.** Which inhibition does the source give for `CCOC(=O)c1cc2cc3ccccc3cc2oc1=O` here?
**A.** 13.2%

**Q.** Which inhibition does the source give for `C=CCn1c(-c2ccc(Cl)cc2)ccc(C#N)c1=O` here?
**A.** 4.58%

**Q.** With `COC(=O)[C@]1(Cc2ccccc2)N[C@H](CN(C)S(=O)(=O)c2ccc(OC(F)(F)F)cc2)[C@@H]2C(=O)N(C)C(=O)[C@@H]21` as the molecule, how does the inhibition read?
**A.** 17%

**Q.** `Cc1cc(C(=O)N/N=C\C(Br)=C\c2ccccc2)c(C)o1` was tested. Which inhibition did it give?
**A.** 54.2% (active)

**Q.** Which inhibition does the source give for `Cc1noc(C)c1CSCC(=O)Nc1nc2ccc(Oc3ccccc3)cc2s1` here?
**A.** 14.7%

**Q.** With `CCOc1ccc(NC(=O)CCC(=O)NNC(=O)NC2CCCCC2)cc1` as the molecule, how does the inhibition read?
**A.** -9.85%

**Q.** `CCN(CC)c1ccc(/C=N/NC(=O)CNC(=O)c2cccs2)cc1` was tested. Which inhibition did it give?
**A.** -14.6%

**Q.** Which inhibition does the source give for `Cc1ccc(C(=O)O/N=C(\N)c2ccccn2)cc1Cl` here?
**A.** 94.1% (active)

**Q.** Which inhibition does the source give for `Cc1ccnc2nc(C(=O)Nc3nnc(-c4ccccc4)o3)nn12` here?
**A.** 7.14%

**Q.** How did the inhibition turn out when `Cc1ccc(C(=O)N/N=C/c2cccc3ccccc23)cn1` was run?
**A.** -7.6%

**Q.** For `COC(=O)c1c(NC(=O)COc2ccc(Cl)cc2Cl)sc2c1CC(C)(C)NC2(C)C`, which inhibition is on record?
**A.** -10.5%

**Q.** Which inhibition does the source give for `CCCn1c(CCNc2nc(-c3ccc(OC)cc3)cs2)nc2ccccc21` here?
**A.** 1.04%

**Q.** For `CCOc1ccccc1NC(=O)Cn1nnc(C(=O)NCc2cccs2)c1N`, which inhibition is on record?
**A.** 10.8%

**Q.** With `O=c1oc2ccccc2cc1-c1cn(-c2ccccc2)c(=S)[nH]1` as the molecule, how does the inhibition read?
**A.** 94% (active)

**Q.** `Cc1ccc(C(=O)c2c(NC(=O)c3ccccc3)sc(C)c2C)cc1` was tested. Which inhibition did it give?
**A.** -6.69%

**Q.** With `CCCCSc1nnc(-c2ccc(C)cc2)o1` as the molecule, how does the inhibition read?
**A.** 50.8% (active)

**Q.** For `O=C(O)c1ccccc1-c1ccccc1C(=O)Nc1cccc2ccccc12`, which inhibition is on record?
**A.** -15.6%

**Q.** Which inhibition does the source give for `CSCCC(NC(=O)COc1ccccc1)C(=O)Nc1ccc(C)cc1` (stereo not given) here?
**A.** -14.9%

**Q.** Which inhibition does the source give for `CCOC(=O)C1C(c2ccc(OC)c(OC)c2)c2c([nH][nH]c2=O)CC1(C)O` (stereo not given) here?
**A.** -17.3%

**Q.** `O=C(/C(=C/c1cccc(Cl)c1)c1nc2ccccc2[nH]1)c1ccccc1` was tested. Which inhibition did it give?
**A.** -2.12%

**Q.** For `COc1ccc(Cl)cc1NS(=O)(=O)c1cccc(C(=O)NC2CCC(O)CC2)c1` (stereo not given), which inhibition is on record?
**A.** 3.9%

**Q.** For `O=C(OCC(=O)N1CCN(c2ccccc2)CC1)c1ccc([N+](=O)[O-])s1`, which inhibition is on record?
**A.** 49.4%

**Q.** `O=C(CC(O)(C(F)(F)F)C(F)(F)F)Nc1ccc(Cl)c(Cl)c1` was tested. Which inhibition did it give?
**A.** 1.52%

**Q.** How did the inhibition turn out when `Cc1cccc(NS(=O)(=O)c2ccc(C(=O)NCC(C)(C)N3CCOCC3)cc2)c1C` was run?
**A.** 4.82%

**Q.** How did the inhibition turn out when `Cc1cc(C)nc(NC(=O)c2cccc([N+](=O)[O-])c2)c1` was run?
**A.** -34.1%

**Q.** Which inhibition does the source give for `Cc1cc(C)c(S(=O)(=O)c2ccc(F)cc2C)c(=O)[nH]1` here?
**A.** -7.65%

**Q.** With `O=C(Nc1ccccc1)c1cc2ccccc2[nH]1` as the molecule, how does the inhibition read?
**A.** 86.2% (active)

**Q.** How did the inhibition turn out when `CC1=NN(C(N)=S)C(=O)C1N=Nc1cc(Cl)ccc1Cl` (stereo not given) was run?
**A.** 67.7% (active)

**Q.** Which inhibition does the source give for `Cc1ccc(S(=O)(=O)N(C)CC(=O)OCC(=O)N2CC(=O)Nc3ccccc32)cc1` here?
**A.** -8.14%

**Q.** Which inhibition does the source give for `COc1ccc(CC(NC(C)=O)C(=O)NC2CCN(C(=O)C3CC3)CC2)cc1OC` (stereo not given) here?
**A.** -9.43%

**Q.** With `CN(c1ccc2nc3ccccc3c(=O)n2n1)C1CCCCC1` as the molecule, how does the inhibition read?
**A.** 93.7% (active)

**Q.** With `CC(OC(=O)Cc1ccc(F)cc1)C(=O)N1CCc2ccccc21` (stereo not given) as the molecule, how does the inhibition read?
**A.** 8.22%

**Q.** For `Cc1cc(NC(=O)c2ccc(F)cc2)ccc1NC(=O)c1ccco1`, which inhibition is on record?
**A.** 43.7%

**Q.** `c1csc(-c2nc(-c3ccncc3)no2)c1` was tested. Which inhibition did it give?
**A.** 60.3% (active)

**Q.** `O=C(Nc1ccn(Cc2ccccc2)n1)c1n[nH]c([N+](=O)[O-])c1Cl` was tested. Which inhibition did it give?
**A.** 98.2% (active)

**Q.** How did the inhibition turn out when `O=C(NCCN1CCCC(O)C1)c1cc(COc2c(F)cccc2F)on1` (stereo not given) was run?
**A.** 4.9%

**Q.** With `CC(C)(C)C(=O)NCCCNc1ccc([N+](=O)[O-])cc1` as the molecule, how does the inhibition read?
**A.** -25.9%

**Q.** `CCCn1nnnc1NCc1ccc(CC)cc1` was tested. Which inhibition did it give?
**A.** -6.18%

**Q.** Which inhibition does the source give for `COCCN(CCOC)c1nc(N)c2c(N)nc3c(c2c1C#N)CC(=O)N3Cc1ccc(Cl)cc1` here?
**A.** 81.3% (active)

**Q.** With `CCCN1C(=O)C(Cc2nc3ccccc3c(=O)n2-c2ccccc2)c2cc(C)ccc21` (stereo not given) as the molecule, how does the inhibition read?
**A.** -13.2%

**Q.** How did the inhibition turn out when `CCOC(=O)[C@H]1CCC[C@@H](NS(=O)(=O)c2ccc(NC(C)=O)cc2)C1` was run?
**A.** 4.75%

**Q.** With `CCCOc1ccc(NC(=O)CC2C(=O)N(C)C(=S)N2Cc2ccc3c(c2)OCO3)cc1` (stereo not given) as the molecule, how does the inhibition read?
**A.** -5.66%

**Q.** For `Cc1c(C(=O)Nc2ccccn2)oc2ccc(Br)cc12`, which inhibition is on record?
**A.** 56.3% (active)

**Q.** For `O=C(Nc1ccc2c(c1)OCCO2)C1CCCC1`, which inhibition is on record?
**A.** 15.1%

**Q.** How did the inhibition turn out when `O=C(CSc1nn(-c2ccc(F)cc2)c(=S)s1)NC1CCS(=O)(=O)C1` (stereo not given) was run?
**A.** -6.03%

**Q.** `CCOC(=O)c1sc(NC(=O)C2CSC3(C)CCC(=O)N23)nc1C` (stereo not given) was tested. Which inhibition did it give?
**A.** -17.8%

**Q.** Which inhibition does the source give for `COc1ccc(C(=O)OCC(=O)c2cc(C)n(CC3CCCO3)c2C)cc1[N+](=O)[O-]` (stereo not given) here?
**A.** -1.02%

**Q.** `COc1cc2ccccc2cc1C(=O)N1CCOCC1` was tested. Which inhibition did it give?
**A.** 5.76%

**Q.** Which inhibition does the source give for `O=C(Cc1ccc(S(=O)(=O)N2CCOCC2)s1)NCCC(c1ccccc1)c1ccccc1` here?
**A.** -9.6%
